Reference: PubChem BioAssay AID1159580 (chemical genetic matrix, 2015)
“And” between values parts separate entries of the source, which are not always exact repeats. Identical values can stand only once. The whole screen tested about 5,500 compounds, of which about 2,000 (36%) were called active. Inconclusive results (about 18%) are left out. Rule as the data show it: active = normalized growth mostly below about 0.91 (no sharp cut-off); inconclusive = no clear call, values can overlap the other calls; inactive = mostly above about 0.92. The list shows a part of the results.

Assay: chemical genetic growth profiling, strain panel (AID 1159580);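 also: tested at 20 µM; growth read once vehicle control cultures reached saturation at 30 °C; 1 = growth at the plate median or of vehicle wells; lower values mean less growth of the strain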
Settings: S. cerevisiae deletion strains, growth OD

Measured: normalized growth

CCCc1nc(-c2ccccn2)[nH]c(=O)c1CC1CC1
active: locus YAL013W, strain DEP1, stronger effect = lower value 0.861 | locus YBR229C, strain ROT2, stronger effect = lower value 0.727 | locus YDL134C, strain PPH21, stronger effect = lower value 0.862 | locus YEL061C, strain CIN8, stronger effect = lower value 0.611 | locus YGR078C, strain PAC10, stronger effect = lower value 0.842 | locus YGR229C, strain SMI1, stronger effect = lower value 0.886 | locus YHR087W, strain rtc3, stronger effect = lower value 0.754 | locus YJL187C, strain SWE1, stronger effect = lower value 0.829 | locus YJR075W, strain HOC1, stronger effect = lower value 0.879 | locus YKL190W, strain CNB1, stronger effect = lower value 0.698 | locus YLR039C, strain RIC1, stronger effect = lower value 0.489 | locus YLR085C, strain ARP6, stronger effect = lower value 0.218 | locus YLR262C, strain YPT6, stronger effect = lower value 0.757 | locus YML094W, strain GIM5, stronger effect = lower value 0.534 | locus YMR219W, strain ESC1, stronger effect = lower value 0.916 | locus YMR263W, strain SAP30, stronger effect = lower value 0.889 | locus YMR307W, strain GAS1, stronger effect = lower value 0.386 | locus YNL128W, strain TEP1, stronger effect = lower value 0.869 | locus YNL153C, strain GIM3, stronger effect = lower value 0.84 | locus YNL298W, strain CLA4 (second series), stronger effect = lower value 0.601 | locus YNR030W, strain Alg12, stronger effect = lower value 0.498 | locus YPL055C, strain LGE1, stronger effect = lower value 0.738 | locus YPL241C, strain CIN2, stronger effect = lower value 0.648 | locus YPR135W, strain CTF4, stronger effect = lower value 0.413
0.292 (active) and 0.919 (inactive): locus YHR030C, strain SLT2, stronger effect = lower value
0.948 (inactive) and 0.899 (active): locus YDL101C, strain DUN1, stronger effect = lower value
inactive: locus YAR019C, strain CDC15, stronger effect = lower value 0.947 | locus YBL105C, strain PKC1, stronger effect = lower value 0.955 | locus YBR135W, strain CKS1, stronger effect = lower value 0.955 | locus YBR136W, strain MEC1, stronger effect = lower value 0.952 | locus YBR160W, strain CDC28, stronger effect = lower value 0.96 | locus YDL017W, strain CDC7, stronger effect = lower value 0.956 | locus YDL028C, strain MPS1, stronger effect = lower value 0.937 | locus YDL108W, strain KIN28, stronger effect = lower value 0.956 | locus YDL132W, strain cdc53, stronger effect = lower value 0.948 | locus YDL214C, strain PRR2, stronger effect = lower value 0.944 | locus YDR052C, strain DBF4, stronger effect = lower value 0.962 | locus YDR054C, strain cdc34, stronger effect = lower value 0.93 | locus YDR226W, strain ADK1, stronger effect = lower value 0.954 | locus YDR477W, strain SNF1, stronger effect = lower value 0.945 | locus YER123W, strain YCK3, stronger effect = lower value 0.903 | locus YER133W, strain GLC7, stronger effect = lower value 0.952 | locus YFL009W, strain cdc4, stronger effect = lower value 0.942 | locus YFL029C, strain CAK1, stronger effect = lower value 0.935 | locus YFR003C, strain YPI1, stronger effect = lower value 0.958 | locus YFR019W, strain FAB1, stronger effect = lower value 0.968 | locus YFR028C, strain CDC14, stronger effect = lower value 0.96 | locus YGR040W, strain KSS1, stronger effect = lower value 0.936 | locus YGR052W, strain FMP48, stronger effect = lower value 1.01 | locus YGR092W, strain DBF2, stronger effect = lower value 0.865 | locus YHR079C, strain IRE1, stronger effect = lower value 0.853 | locus YHR082C, strain KSP1, stronger effect = lower value 0.968 | locus YHR205W, strain SCH9, stronger effect = lower value 0.98 | locus YIL147C, strain SLN1, stronger effect = lower value 0.945 | locus YJL095W, strain BCK1, stronger effect = lower value 0.915 | locus YJL128C, strain PBS2, stronger effect = lower value 0.96 | locus YJL157C, strain FAR1, stronger effect = lower value 0.928 | locus YJR016C, strain ILV3, stronger effect = lower value 0.953 | locus YJR043C, strain POL32, stronger effect = lower value 0.923 | locus YJR066W, strain TOR1 (second series), stronger effect = lower value 0.849 | locus YJR066W, strain TOR1, stronger effect = lower value 0.887 | locus YKL048C, strain ELM1, stronger effect = lower value 0.956 | locus YKL067W, strain YNK1, stronger effect = lower value 0.954 | locus YKL101W, strain HSL1, stronger effect = lower value 0.933 | locus YKL193C, strain SDS22, stronger effect = lower value 0.952 | locus YKL203C, strain TOR2, stronger effect = lower value 0.98 | locus YLR058C, strain SHM2 (second series), stronger effect = lower value 0.938 | locus YLR113W, strain HOG1, stronger effect = lower value 0.88 | locus YLR133W, strain CKI1, stronger effect = lower value 0.938 | locus YLR403W, strain SFP1, stronger effect = lower value 0.94 | locus YML070W, strain DAK1, stronger effect = lower value 0.959 | locus YMR001C, strain CDC5, stronger effect = lower value 0.949 | locus YMR205C, strain PFK2 (second series), stronger effect = lower value 0.939 | locus YMR277W, strain FCP1, stronger effect = lower value 0.953 | locus YNL006W, strain LST8, stronger effect = lower value 0.966 | locus YNL020C, strain ARK1, stronger effect = lower value 0.937 | locus YNL161W, strain CBK1, stronger effect = lower value 0.957 | locus YNL183C, strain NPR1, stronger effect = lower value 0.93 | locus YNL207W, strain RIO2, stronger effect = lower value 0.94 | locus YNL222W, strain SSU72, stronger effect = lower value 0.959 | locus YNL307C, strain MCK1 (second series), stronger effect = lower value 0.937 | locus YNL322C, strain KRE1, stronger effect = lower value 0.975 | locus YOL078W, strain AVO1, stronger effect = lower value 0.951 | locus YOL136C, strain PFK27, stronger effect = lower value 0.959 | locus YOR061W, strain CKA2, stronger effect = lower value 0.925 | locus YOR119C, strain RIO1, stronger effect = lower value 0.937 | locus YOR231W, strain MKK1, stronger effect = lower value 0.881 | locus YOR329C, strain SCD5, stronger effect = lower value 0.952 | locus YPL031C, strain PHO85, stronger effect = lower value 0.941 | locus YPL153C, strain RAD53, stronger effect = lower value 0.926 | locus YPL204W, strain HRR25, stronger effect = lower value 0.927 | locus YPL209C, strain IPL1, stronger effect = lower value 0.958 | locus YPL256C, strain CLN2, stronger effect = lower value 0.9 | locus YPR025C, strain CCL1, stronger effect = lower value 0.949 | locus YPR106W, strain ISR1, stronger effect = lower value 0.979 | locus YPR111W, strain DBF20, stronger effect = lower value 0.973 | strain NNK1, stronger effect = lower value 0.962 | strain TSCII, stronger effect = lower value 0.949
